Screening data (PubChem)
HT1080NT lethal = kills 2HG-producing HT-1080-NT fibrosarcoma cells; HT-1080-NT fibrosarcoma viability, CellTiter-Glo ATP luminescence, 48 h; Potency, µM (series often up to 46.1 µM), for the others: top-dose activity, negative = less viability, most hits filed as cytotoxic; hit rate 1.6% among 360,000;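 note: NT is the 2HG producing partner of a matched IDH1 knockdown line; 0% = DMSO-treated cells and -100% = media-only wells without cells; nearly all actives have a fitted effect of over 55% in size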
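Compounds were tested in concentration-response format on HT-1080-NT cells for 48 hours at 37 degrees C. Cell viability came from CellTiter-Glo luminescence; curves were classified by r2, response magnitude and activity.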
TDP1 cell CPT = DT40-hTDP1 cell growth loss with CPT; chicken DT40 Tdp1-/-;hTDP1 cells + 20 nM CPT, ATP luminescence, 48 h; Potency, µM (doses to about 46.2 µM), for the others: at the top dose activity change, negative = growth inhibition, usual class: inhibitors; hit rate 12% among 420,000; AID 686979; note: nearly all actives have a fitted effect of over 55% in size
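Chicken DT40 Tdp1-/- cells stably complemented with human TDP1 were seeded at 400 cells/well in medium containing 20 nM camptothecin, exposed to pin-transferred compounds, and grown at 37 °C for at least 48 hr. Viability was read as ATP luminescence.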
KB-3-1 cytotox = kills parental KB-3-1 adenocarcinoma cells; Potency, µM (top dose mostly 46.1 µM), actives largely listed as cytotoxic; hit rate 1.4% among 400,000; KB-3-1 viability, CellTiter-Glo ATP luminescence, 72 h; note: nearly all actives have a fitted effect of over 60% in size
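Here the drug-naive KB-3-1 line serves as comparator for MDR sub-line selectivity; cells received compound titrations, 72 h at 37 °C, then CellTiter-Glo readout.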
KB-V1 cytotox = kills drug-selected multidrug resistant KB-V1 cells; KB-V1 MDR cells viability, CellTiter-Glo, 72 h; Potency, µM (series often up to 46.1 µM), usual class: cytotoxic; hit rate 3.4% among 400,000; note: nearly all actives have a fitted effect of over 60% in size
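Readout: CellTiter-Glo luminescence, 10 min after addition. Cells: KB-V1 MDR subline, 72 h at 37 degrees C with compound. Analysis: corrected, normalized data fitted to concentration-effect curves.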
TDP1 cell noCPT = qHTS for Inhibitors of human tyrosyl-DNA phosphodiesterase 1 (TDP1): qHTS in cells in absence of CPT; AID 686978, 2013; hit rate 15% among 420,000; Potency, µM (doses to about 46.2 µM), for the others: at the top dose activity change, negative = growth inhibition, hits mostly inhibitors; DT40 Tdp1-/- hTDP1 cells, no CPT, ATP luminescence, 48 h; note: nearly all actives have a fitted effect of over 55% in size
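Luminescent ATP content (CellTiter-Glo) served as the growth readout. Knockout chicken DT40 cells expressing human TDP1 were exposed to compounds without camptothecin for a minimum 48 hr at 37 °C.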
HT1080 IDH1KD tx = kills HT-1080 cells with IDH1 knockdown. AID 686971. HT-1080 IDH1 knockdown viability, ATP luminescence, 48 h. hit rate 2% among 360,000. Potency, µM (highest dose often 46.1 µM), without a hit: at the top dose activity, negative = toxicity, actives largely listed as cytotoxic;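 note: 0% = DMSO wells and -100% = cell-free medium wells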
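Viability of IDH1-knockdown HT-1080 fibrosarcoma cells was assessed by CellTiter-Glo after 48 h at 37 °C with titrated compound; concentration-effect curves were classified by fit quality and response size.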
* marks the source's active call; other numbers are inactive results; i = inactive; ? = inconclusive; . = not tested or not shown; ! = not confirmed by another sample; [ ] = remark or other dose. Hits are enriched below; roughly 19% of the tested compounds scored in any of these assays. Calls come from the whole dose curve; as a rule, active = well fitted curve in the direction sought with a large enough effect; inconclusive = small, poorly fitted or top-dose-only effect, or another doubt; inactive = no such curve, though single readings can be large; an effect the other way counts as inactive or inconclusive. Unless noted, % is set by controls: 0 for no effect and ±100 for the full control effect; potency is the fitted concentration of half-maximal effect.

SMILES | HT1080NT lethal | TDP1 cell CPT | KB-3-1 cytotox | KB-V1 cytotox | TDP1 cell noCPT | HT1080 IDH1KD tx
O=C(N1CCN(c2cccc(Cl)c2)CC1)C1(S(=O)(=O)c2ccc(Cl)cc2)CC1 | -14.2% | -16.7% | i | i | -15.5% | -4.0%
CC(C)OP(=O)(c1ccc(N(C)C)cc1)C(O)c1cccnc1 (stereo unspecified) | 1.2% | -1.9% | i | i | -2.6% | -3.9%
CCn1c2ccccc2c2cc(NC(=O)COc3ccc(C)c(C)c3)ccc21 | . | -15.2% | i | i | 2.1% | .
O=c1c2ccccc2nc2n1C(CSCc1ccc(Cl)cc1Cl)CS2 (stereo unspecified) | -1.6% | 9.2µM* | ? | 5.8µM* | 6.51µM* | -0.6%[9.24 µM]
Cc1ccc2c(Cl)c(C(=O)NC3CC3)sc2c1 | 0.0% | -4.7% | i | i | -5.7% | 14.0%
C=Cc1ccc(CN2C(=O)N(c3cccc(Cl)c3)S(=O)(=O)c3ccccc32)cc1 | . | 11.6µM* | i | i | ? | .
Cc1ccccc1-c1nc(CS(=O)(=O)CC(=O)Nc2cc(F)ccc2F)c(C)o1 | ? | ? | i | i | 20.6µM* | -10.9%
Cc1ccc2nc(NC(=O)CCNS(=O)(=O)c3cccs3)sc2c1 | -26.6% | ? | i | ? | ? | -27.3%
O=C(CCc1ccccc1)NNC(=O)Nc1ccc(Br)cc1 | 4.1% | -23.6% | i | i | -8.9% | 1.0%
O=C(O)c1ccc(N2CCCCCC2)c(N2C(=O)c3ccccc3C2=O)c1 | 16.7% | 4.3% | i | i | 4.0% | 15.5%
COCCNC(=O)CCSc1nc(-c2ccc(OC)cc2)cc(C(F)(F)F)n1 | ? | 23.1µM*! | i | i | 20.6µM* | 2.4%
CN(C)c1ccc(NC(=O)C(=O)C2C(=O)Nc3ccccc32)cc1 (stereo unspecified) | -2.2% | -21.2% | i | i | -21.6% | -5.7%
Cc1sc2nc(CSCC(=O)N(C)c3ccccc3)[nH]c(=O)c2c1C | -6.1% | 23.1µM* | i | ? | 16.4µM* | -3.8%
Cc1ccc(C)c(S(=O)(=O)N2CCN(C(=O)c3ccncc3)CC2)c1 | 2.0% | -5.9% | i | i | -7.5% | 5.0%
CCOc1ccc(N(C)S(=O)(=O)c2ccc(-c3cc(C)no3)s2)cc1 | 11.6µM* | 3.66µM* | 5.8µM* | ? | 4.11µM* | 7.31µM*
O=C(O)CCc1[nH]c2ccccc2c1Sc1ccccc1 | 1.3% | -1.2% | i | i | 3.6% | -14.4%
CCC(Sc1nc2ccccc2c2nc(CCc3c(C)n[nH]c3C)nn12)C(=O)Nc1ccccc1F (stereo unspecified) | . | -2.5% | i | i | -0.5% | .
Cc1ccc2[nH]c(=O)c3cc(C(=O)N(CCCOC(C)C)Cc4ccco4)sc3c2c1 | -26.9% | 23.1µM* | i | i | 11.6µM* | ?
COc1ccc2c(=O)cc(-c3ccncc3)oc2c1OC | ? | ? | ? | ? | ? | 23.1µM*
COC(=O)[C@@]1(Cc2ccc(F)cc2)[C@H]2c3cc(C(=O)N4CCCC4)n(C)c3C[C@H]2CN1C(=O)c1ccccc1 | -11.8% | 23.1µM* | i | ? | 16.4µM* | -19.3%
Cc1ccc(NC(=O)c2c(C)oc3ccc(O)c(CN4CCCC4)c23)c(C)c1 | . | ? | i | i | ? | .
NCCNc1ncnc2ccc(-c3ccc4c(c3)OCO4)cc12 | . | . | ? | i | . | .
CCOC(=O)C1CCCN(C(=O)c2cnn(-c3ncc4c(n3)-c3ccccc3CC4)c2C)C1 (stereo unspecified) | . | 2.3%[9.04 µM] | . | . | -6.0% | .
CC1=C(c2ccc(C(C)C)cc2)S(=O)(=O)NC1=NCc1ccccc1Br | . | ? | . | . | 13µM* | .
O=C(NCc1ccc(Cl)cc1)N1CCN(Cc2ccccc2)CC1 | -20.3% | 23.1µM* | ? | 16.4µM* | ? | ?
SMILES | HT1080NT lethal | TDP1 cell CPT | KB-3-1 cytotox | KB-V1 cytotox | TDP1 cell noCPT | HT1080 IDH1KD tx
Cc1ccoc1C(=O)N1CCCC(CCC(=O)N2CCN(c3ccccn3)CC2)C1 (stereo unspecified) | 4.7% | ? | i | ? | 23.1µM* | ?
O=[N+]([O-])c1cc(/C=N\Nc2nc(-c3ccccc3)cs2)ccc1O | -21.5% | 14.6µM* | i | i | 18.4µM* | ?
C=CCNc1ccccc1S(=O)(=O)NCc1ccccc1 | -4.1% | ? | i | i | -13.1% | -2.4%
CS(=O)(=O)N(CC(=O)N/N=C/c1ccccc1C(=O)O)c1cccc(Cl)c1Cl | 2.3% | -14.5% | i | i | 0.1% | -8.9%
O=C(NCCCn1ccnc1)c1ccc(-c2cccc(Cl)c2Cl)o1 | 0.0% | 18.4µM* | . | . | ? | -14.7%
COc1cccc(C2CC(=O)Nc3cc(OC)c(OC)c(OC)c32)c1OC(C)C (stereo unspecified) | . | ? | i | i | ? | .
Cc1c(O)c(CN2CCCCC2)cc2c1oc(=O)c1ccccc12 | 1.9% | ? | i | i | 25.9µM* | -1.9%
Cc1c(CN2CCN(CC(C)C)C(CCO)C2)[nH]c2ccc(Cl)cc12 (stereo unspecified) | ? | -3.5% | ? | i | ? | ?
Cc1ccc(C(=O)c2no[n+]([O-])c2C(=O)c2ccc(C)cc2)cc1 | ? | 2.91µM* | i | i | 5.8µM* | ?
O=S(=O)(c1ccc(S(=O)(=O)N2CCN(C/C=C/c3ccccc3)CC2)cc1)N1CCCC1 | ? | ? | i | i | 11.6µM* | ?
C=CCn1c(C)cc(C(=O)COC(=O)[C@@H](NC(=O)c2ccccc2Cl)C(C)C)c1C | 17.4% | ? | i | i | ? | 13.1%
N#C/C(=C\c1c[nH]c2ccccc12)C(N)=O | 10.4% | ? | i | i | ? | 13.0%
COc1ccccc1C(C)Nc1ccc(S(=O)(=O)N2CCN(C)CC2)cc1[N+](=O)[O-] (stereo unspecified) | -9.1% | ? | i | i | ? | -14.0%
Cc1nnc(N2CCN(c3ccccc3F)CC2)c2c1nnn2Cc1ccccc1 | . | ? | i | i | 16.4µM* | .
